Unmarked numbers belong to inactive results. Records with an inconclusive call do not appear. The source made the active and inactive calls. Unless noted, the call rests on the fitted dose curve; in most records, active means well fitted curve in the direction sought with a large enough effect; inconclusive means small, poorly fitted or top-dose-only effect, or another doubt; inactive means no such curve, though single readings can be large; an effect the other way counts as inactive or inconclusive. A value given as a limit tells only on which side of the number the result lay.

Assay [1] concerns the target Lysosomal acid glucosylceramidase (Homo sapiens) (UniProt P04062). The assay is described as follows: Glucocerebrosidase-p2 (AID 348; in the data active means potency below about 10 µM; further: potency means the concentration at half of the fitted maximal effect). The settings on record: purified GBA, blue fluorogenic substrate, 40 min. The essentials: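 Normal human glucocerebrosidase (0.2 nM) with blue fluorogenic substrate (80 uM final) in citrate/phosphate pH 5.9 with 10mM sodium taurocholate, 0.01% tween-20; 40 min RT, NaOH/glycine stop; fluorescence Ex 365/Em 440; AC50 from a titration from 0.6 nM upwards.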

Assay [2] in a line: AP1 Signaling Pathway (AID 357; active means well fitted curve in either direction with a large enough effect, not every such curve was filed as active;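 further: ME-180 reporter cells stimulated with EGF at its EC50 level; on the % scale 0 is the no-effect control and ±100 the full control effect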). The settings on record: ME-180 AP-1-bla reporter, EGF-induced, beta-lactamase ratio, 5 h; at 7.69 µM (top of the series) unless noted. Put shortly:
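First, ME-180 AP-1-bla cells were cultured overnight at 37 °C in low-serum Opti-MEM. Next, titrated compounds with EC50 EGF were incubated 5 hours. Finally, CCF4 was added for 2.5 hours and the 460/530 nm ratio recorded.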

Assay [3] has as its target Cytochrome P450 1A2 (Homo sapiens) (UniProt P05177). As to the kind of experiment: p450-cyp1a2 (AID 410; calls by dose curve; further: potency means the concentration at half of the fitted maximal effect). The settings on record: recombinant CYP1A2, luciferin-ME demethylation, luminescence; series mostly up to 57 µM. The essentials:
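Luminescent demethylation readout: Luciferin-ME (100uM, equal to Km) turned over by 20nM CYP1A2 for 60 min at room temperature after NADPH regeneration addition, following 10 min compound preincubation. Normalization used 57 uM furafylline as full inhibition.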

Assay [4] deals with Glucocorticoid receptor (Homo sapiens) (UniProt P04150). As to the kind of experiment: GR-GFP Redistribution (AID 450;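 active means compounds whose dose series gives a full or clear partial fitted curve of increased nuclear translocation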; further: potency means the concentration at half of the fitted maximal effect). The settings on record: U2OS GR-GFP nuclear translocation, laser cytometry, 2 h.
For assay [5] the target is unchanged. As to the kind of experiment: GR-EFC Redistribution (AID 451; calls by dose curve; further: potency means the concentration at half of the fitted maximal effect). The settings on record: CHO-K1 GR-EFC translocation, beta-gal luminescence, 2 h. The essentials:
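Translocation of GR-ED fusion to nuclear EA restores b-gal, read by luminescence after 1 h room-temperature detection. Engineered CHO-K1 biosensor cells, 1,000/well, exposed 2 h at 37 C to titrations up to 46 uM final.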

The target in assay [6] is Mitogen-activated protein kinase 10 (Mus musculus) (UniProt Q61831). As to the kind of experiment: JNK3 AlphaScreen Assay (AID 530; active means well fitted curve in either direction with a large enough effect, not every such curve was filed as active;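 further: kinase came from lysate of stimulated human HepG2 cells; signal reports phosphorylation of biotinylated GST-cJun 1-79 at Ser73 with 10 µM ATP; on the % scale 0 is the no-effect control and ±100 the full control effect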). The settings on record: JNK3 lysate, c-Jun phosphorylation; series mostly up to 57.1 µM. Put shortly:
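qHTS titrations with 15 min compound pre-incubation before adding ATP (10 uM final). Read-out: AlphaScreen of Ser73-phosphorylated biotin-GST-cJun using HepG2 lysate JNK3 activated by IL-1β and TNFα.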
(Alpha assays give light when donor and acceptor beads are brought close together.)

For assay [7], the target named is 3',5'-cyclic-AMP phosphodiesterase 4B (Homo sapiens) (UniProt Q07343). As to the kind of experiment: qHTS Assay for Inhibitors of PDE-IV (AID 607; active means well fitted activation curve with a large enough effect in the main read-out, with a control signal flat, not every such curve was filed as active; further: % of control where 0% means no effect). The settings on record: HEK293 ACTOne CNG channel cells, membrane potential fluorescence; series mostly up to 22.9 µM. The essentials:
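Live HEK293 cells with a modified cyclic nucleotide-gated (CNG) channel report intracellular cAMP via membrane-potential dye fluorescence (ex 535/em 590 nm). Endogenous PDE-IV was targeted. Compounds were tested at up to 22.9 uM final; RO 20-1724 100 uM served as control.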

The target of assay [8] is Dual specificity protein kinase CLK4 (Homo sapiens) (UniProt Q9HAZ1). The assay is described as follows: qHTS Assay for Inhibitors of CDC-like Kinase 4 (Kinase-Glo Assay) (AID 1770). Further: nearly all actives have a fitted effect of over 65% in size. Further: potency means the concentration at half of the fitted maximal effect. The settings on record: recombinant Clk4, Kinase-Glo ATP depletion luminescence; series mostly up to 66.7 µM. Put shortly: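 Substrate mix (RS peptide 100 uM, ATP 1 uM) dispensed, compound pinned in, then Clk4 added to 25 nM final. Incubated 4.5 h at RT; Kinase-Glo reagent added, luminescence read after 5 min.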
(In qHTS, concentration-response curves come from the screen itself.)

Assay [9] shares this target. The assay is described as follows: qHTS Assay for Inhibitors of CDC-like Kinase 4 (ADP-Glo Assay) (AID 1771). Further: nearly all actives have a fitted effect of over 70% in size. Further: potency means the concentration at half of the fitted maximal effect. The settings on record: recombinant CLK4, ADP-Glo luminescence; series mostly up to 80 µM. Put shortly: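 ADP production was read by ADP-Glo luminescence after residual ATP depletion, following 1 h room-temperature reaction of 25 nM Clk4, 1 uM ATP and 100 uM RS peptide with MgCl2, EGTA, DTT and Triton X-100.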

Assay [10] has the same target. The assay is described as follows: qHTS Assay for Inhibitors of CDC-like Kinase 4 (ADP-FP Assay) (AID 1795). Further: nearly all actives have a fitted effect of over 60% in size. Further: potency means the concentration at half of the fitted maximal effect. The settings on record: Transcreener ADP fluorescence polarization; series mostly up to 50 µM. Put shortly: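 Clk4 6.25 nM; RS peptide 100 uM; ATP 1 uM; 25 mM Tris pH 7.5, 10 mM MgCl2; 1 h reaction. ADP detected via antibody/orange tracer FP displacement; TG003 positive control.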

In assay [11] the target is Ubiquitin carboxyl-terminal hydrolase 1 (Homo sapiens) (UniProt O94782). The assay is described as follows: Inhibitors of USP1/UAF1: Pilot qHTS (AID 504865).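 Further: rhodamine fluorescence freed from ubiquitin-rhodamine substrate followed over time; top concentration of the series differs between compounds; on the % scale 0 is the no-effect control and ±100 the full control effect; nearly all actives have a fitted effect of over 35% in size.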 The settings on record: purified USP1/UAF1, Ub-rhodamine cleavage fluorescence; series mostly up to 54.9 µM. Put shortly: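 In 50mM HEPES pH 7.8 containing 0.5mM EDTA, 1mM TCEP, 0.1 mg/ml BSA and 0.01% Tween-20, 1nM USP1/UAF1 is exposed to compound for 15 min, then Ub-Rho (150nM final) is added and fluorescence is read over time.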

The nature of assay [12]: Primary qHTS for small molecule stabilizers of the endoplasmic reticulum resident proteome: Secreted ER Calcium Modulated Protein (SERCaMP) assay (AID 1508630). Further: on the % scale 0 is the no-effect control and ±100 the full control effect. The settings on record: SH-SY5Y GLuc-SERCaMP (Gaussia luciferase released on ER calcium loss) secretion, thapsigargin, luminescence; series mostly up to 38.4 µM. The essentials: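 The SH-SY5Y reporter protocol was run at 3 concentrations up to 38.3 uM (primary) or 11 concentrations (follow-up): 16 h compound, 100 nM thapsigargin for 4 h, then extracellular luciferase luminescence.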

Assay [13] addresses Cytochrome P450 3A4 (Homo sapiens) (UniProt P08684). As to the kind of experiment: qHTS Assay for Activators of Cytochrome P450 3A4 (AID 885). Further: nearly all actives have a fitted effect of over 65% in size. The settings on record: recombinant CYP3A4, Luciferin-PPXE luminescence, 60 min; series mostly up to 57.1 µM. Put shortly:
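Using 20nM recombinant human CYP3A4 in potassium phosphate (200mM), substrate Luciferin-PPXE at 25uM, luminescent luciferin detection followed a 60-min RT NADPH reaction; data scaled to 57 uM ketoconazole.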

The target in assay [14] is Cytochrome P450 2C19 (Homo sapiens) (UniProt P33261). As to the kind of experiment: qHTS Assay for Inhibitors and Substrates of Cytochrome P450 2C19 (AID 899). Further: potency means the concentration at half of the fitted maximal effect; nearly all actives have a fitted effect of over 60% in size. The settings on record: recombinant CYP2C19, luciferin-H EGE luminescence; series mostly up to 57.1 µM. The essentials:
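Reactions contain 5nM enzyme, 10uM Luciferin-H EGE (KM) and 50mM KPO4; compound preincubates 10 min at 37C, NADPH regeneration starts turnover for 60 min. Luminescence after detection reagent gives activity.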

A short description of assay [15]: Stat Signaling Pathway (AID 446; active means well fitted curve in either direction with a large enough effect, not every such curve was filed as active;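 further: ME-180 cervical cancer cells given 40 pM IL-6 alongside compound; SIE-controlled beta-lactamase reporter measured as 460/530 nm FRET emission ratio; on the % scale 0 is the no-effect control and ±100 the full control effect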). The settings on record: ME-180 (cervical carcinoma) SIE beta-lactamase reporter, IL-6 stimulated, 5 h; at 7.69 µM (top of the series) unless noted. The essentials: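 Overnight-plated ME-180 cells bearing a STAT Inducible Element beta-lactamase reporter; 5 h co-exposure to compound and 40 pM IL-6; values normalized to 300 pM IL-6 and 125 nM JAK inhibitor controls.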

A short description of assay [16]: NFAT Signaling Pathway (AID 444; active means well fitted curve in either direction with a large enough effect, not every such curve was filed as active). The settings on record: Jurkat NFAT-bla M1, carbachol, beta-lactamase ratio, 5 h; at 7.69 µM (top of the series) unless noted. Put shortly:
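Read-out: CCF4 FRET ratio (460 nm/530 nm) after 1 h RT dye loading, used for %activity and AC50 from titration series. Cells: Jurkat NFAT-β-lactamase/M1 line, treated with compound plus 1 uM carbachol for 5 h, 37 °C.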

Chain of Lysosomal acid glucosylceramidase (Homo sapiens) (P04062 whole entry, looked up): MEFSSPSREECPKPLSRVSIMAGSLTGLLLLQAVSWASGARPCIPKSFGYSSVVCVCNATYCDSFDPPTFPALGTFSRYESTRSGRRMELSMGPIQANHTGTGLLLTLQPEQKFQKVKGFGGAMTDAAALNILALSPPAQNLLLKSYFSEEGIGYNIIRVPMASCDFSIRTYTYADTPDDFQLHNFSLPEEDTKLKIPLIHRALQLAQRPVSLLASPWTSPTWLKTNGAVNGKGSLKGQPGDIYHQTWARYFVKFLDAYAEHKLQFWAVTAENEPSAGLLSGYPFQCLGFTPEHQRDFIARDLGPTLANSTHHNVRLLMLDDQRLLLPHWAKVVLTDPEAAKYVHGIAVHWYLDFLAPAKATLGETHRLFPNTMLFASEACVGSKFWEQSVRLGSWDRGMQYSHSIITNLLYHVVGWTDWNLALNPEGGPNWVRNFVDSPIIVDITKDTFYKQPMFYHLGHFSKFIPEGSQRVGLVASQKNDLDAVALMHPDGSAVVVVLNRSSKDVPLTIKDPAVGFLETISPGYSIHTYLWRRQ
Chain of Cytochrome P450 3A4 (Homo sapiens) (P08684 whole entry, looked up): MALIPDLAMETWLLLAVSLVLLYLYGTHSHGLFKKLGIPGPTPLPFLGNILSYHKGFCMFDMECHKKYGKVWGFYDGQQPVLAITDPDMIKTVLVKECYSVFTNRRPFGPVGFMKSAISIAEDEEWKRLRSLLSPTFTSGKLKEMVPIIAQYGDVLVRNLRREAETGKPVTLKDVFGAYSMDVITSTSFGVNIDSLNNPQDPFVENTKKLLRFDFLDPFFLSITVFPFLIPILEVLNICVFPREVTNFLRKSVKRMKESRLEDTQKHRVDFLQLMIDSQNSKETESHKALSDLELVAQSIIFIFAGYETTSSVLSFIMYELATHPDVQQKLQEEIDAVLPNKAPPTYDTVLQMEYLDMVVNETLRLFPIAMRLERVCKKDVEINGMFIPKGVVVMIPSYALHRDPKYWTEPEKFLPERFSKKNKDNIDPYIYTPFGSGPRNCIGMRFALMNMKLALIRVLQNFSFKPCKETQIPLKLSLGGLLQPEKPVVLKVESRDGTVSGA
Chain of 3',5'-cyclic-AMP phosphodiesterase 4B (Homo sapiens) (Q07343 whole entry, looked up): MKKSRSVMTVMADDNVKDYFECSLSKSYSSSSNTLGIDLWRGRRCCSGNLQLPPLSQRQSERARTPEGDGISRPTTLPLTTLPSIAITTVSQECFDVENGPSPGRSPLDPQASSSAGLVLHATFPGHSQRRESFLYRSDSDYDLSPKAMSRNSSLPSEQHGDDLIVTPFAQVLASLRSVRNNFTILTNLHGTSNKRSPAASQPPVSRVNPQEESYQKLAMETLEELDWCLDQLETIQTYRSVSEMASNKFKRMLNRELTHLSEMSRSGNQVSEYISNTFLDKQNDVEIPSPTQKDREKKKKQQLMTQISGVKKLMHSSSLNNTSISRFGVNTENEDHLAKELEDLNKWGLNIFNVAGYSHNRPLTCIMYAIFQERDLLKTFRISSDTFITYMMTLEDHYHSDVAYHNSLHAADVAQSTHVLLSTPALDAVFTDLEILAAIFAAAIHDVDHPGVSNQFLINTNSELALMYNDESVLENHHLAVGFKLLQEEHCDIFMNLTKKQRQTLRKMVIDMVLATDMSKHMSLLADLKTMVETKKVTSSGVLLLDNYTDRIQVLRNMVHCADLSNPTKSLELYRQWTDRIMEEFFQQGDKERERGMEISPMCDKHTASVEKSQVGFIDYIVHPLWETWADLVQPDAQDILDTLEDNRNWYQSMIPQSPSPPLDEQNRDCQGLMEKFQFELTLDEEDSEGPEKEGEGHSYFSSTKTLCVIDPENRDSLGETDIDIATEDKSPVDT
Chain of Ubiquitin carboxyl-terminal hydrolase 1 (Homo sapiens) (O94782 whole entry, looked up): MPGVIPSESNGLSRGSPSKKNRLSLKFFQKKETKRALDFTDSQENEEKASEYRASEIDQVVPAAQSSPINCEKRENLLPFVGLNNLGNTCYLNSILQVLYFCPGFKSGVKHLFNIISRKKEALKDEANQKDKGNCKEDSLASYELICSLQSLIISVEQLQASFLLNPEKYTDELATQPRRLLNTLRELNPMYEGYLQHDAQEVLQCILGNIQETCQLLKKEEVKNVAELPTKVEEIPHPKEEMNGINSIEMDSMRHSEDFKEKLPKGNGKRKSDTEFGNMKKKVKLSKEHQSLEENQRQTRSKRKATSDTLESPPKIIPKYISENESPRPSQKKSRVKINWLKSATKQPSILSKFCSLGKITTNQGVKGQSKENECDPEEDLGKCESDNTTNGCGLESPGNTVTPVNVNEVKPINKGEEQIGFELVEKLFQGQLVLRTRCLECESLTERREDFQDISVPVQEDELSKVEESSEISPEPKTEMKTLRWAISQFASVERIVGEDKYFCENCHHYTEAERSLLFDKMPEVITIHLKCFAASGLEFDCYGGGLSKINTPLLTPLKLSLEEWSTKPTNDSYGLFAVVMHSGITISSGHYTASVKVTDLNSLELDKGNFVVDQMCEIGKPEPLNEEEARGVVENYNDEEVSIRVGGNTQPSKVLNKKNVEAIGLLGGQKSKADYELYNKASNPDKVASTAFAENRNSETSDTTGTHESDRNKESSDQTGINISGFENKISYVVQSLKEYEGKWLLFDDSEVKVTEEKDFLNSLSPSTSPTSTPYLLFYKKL
Chain of Glucocorticoid receptor (Homo sapiens) (P04150 whole entry, looked up): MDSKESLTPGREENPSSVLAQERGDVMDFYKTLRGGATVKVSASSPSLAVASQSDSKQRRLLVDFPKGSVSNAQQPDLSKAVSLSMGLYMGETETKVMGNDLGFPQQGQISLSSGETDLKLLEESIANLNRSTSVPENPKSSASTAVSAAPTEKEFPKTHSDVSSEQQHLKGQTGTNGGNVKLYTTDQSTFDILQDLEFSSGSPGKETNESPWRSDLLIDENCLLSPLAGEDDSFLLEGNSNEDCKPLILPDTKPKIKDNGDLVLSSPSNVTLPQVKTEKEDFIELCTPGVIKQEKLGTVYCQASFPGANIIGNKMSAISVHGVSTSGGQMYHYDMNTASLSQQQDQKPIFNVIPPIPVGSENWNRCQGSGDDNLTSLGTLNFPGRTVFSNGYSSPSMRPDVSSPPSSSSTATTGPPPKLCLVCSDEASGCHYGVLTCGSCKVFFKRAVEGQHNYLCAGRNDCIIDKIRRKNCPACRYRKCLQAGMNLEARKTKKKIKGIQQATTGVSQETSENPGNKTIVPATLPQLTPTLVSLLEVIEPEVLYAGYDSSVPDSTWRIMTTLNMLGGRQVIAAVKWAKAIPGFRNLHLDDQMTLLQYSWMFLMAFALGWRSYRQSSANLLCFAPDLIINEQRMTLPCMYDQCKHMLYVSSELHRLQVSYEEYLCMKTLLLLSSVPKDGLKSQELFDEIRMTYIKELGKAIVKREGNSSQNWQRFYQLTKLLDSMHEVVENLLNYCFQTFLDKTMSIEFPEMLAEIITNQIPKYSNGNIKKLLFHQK
Chain of Cytochrome P450 1A2 (Homo sapiens) (P05177 whole entry, looked up): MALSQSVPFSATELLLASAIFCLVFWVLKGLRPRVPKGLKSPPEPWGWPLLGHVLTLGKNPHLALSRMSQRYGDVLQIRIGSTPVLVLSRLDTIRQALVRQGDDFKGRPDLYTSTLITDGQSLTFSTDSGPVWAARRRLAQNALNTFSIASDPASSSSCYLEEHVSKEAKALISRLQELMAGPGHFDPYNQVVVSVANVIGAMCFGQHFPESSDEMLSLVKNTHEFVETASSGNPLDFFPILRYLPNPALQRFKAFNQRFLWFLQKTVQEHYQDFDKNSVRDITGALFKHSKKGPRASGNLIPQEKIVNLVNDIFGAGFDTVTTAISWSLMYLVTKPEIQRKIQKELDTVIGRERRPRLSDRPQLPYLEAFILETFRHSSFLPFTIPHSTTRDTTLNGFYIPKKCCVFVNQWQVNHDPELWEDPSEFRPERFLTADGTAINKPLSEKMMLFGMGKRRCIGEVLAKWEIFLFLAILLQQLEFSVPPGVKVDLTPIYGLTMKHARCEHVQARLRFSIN
Chain of Dual specificity protein kinase CLK4 (Homo sapiens) (Q9HAZ1 whole entry, looked up): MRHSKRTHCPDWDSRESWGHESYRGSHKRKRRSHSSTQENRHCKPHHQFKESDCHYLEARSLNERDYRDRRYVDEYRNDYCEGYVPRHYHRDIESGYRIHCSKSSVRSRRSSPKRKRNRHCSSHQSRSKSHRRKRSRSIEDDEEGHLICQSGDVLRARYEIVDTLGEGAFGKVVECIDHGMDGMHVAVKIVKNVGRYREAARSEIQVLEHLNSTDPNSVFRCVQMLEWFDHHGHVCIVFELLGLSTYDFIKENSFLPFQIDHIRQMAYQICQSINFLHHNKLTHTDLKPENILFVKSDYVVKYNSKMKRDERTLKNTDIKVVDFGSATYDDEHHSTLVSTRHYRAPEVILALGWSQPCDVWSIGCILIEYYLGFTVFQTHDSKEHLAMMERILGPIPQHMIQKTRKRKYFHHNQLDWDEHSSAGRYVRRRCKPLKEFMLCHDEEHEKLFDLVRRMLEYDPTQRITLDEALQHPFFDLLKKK
Chain of Cytochrome P450 2C19 (Homo sapiens) (P33261 whole entry, looked up): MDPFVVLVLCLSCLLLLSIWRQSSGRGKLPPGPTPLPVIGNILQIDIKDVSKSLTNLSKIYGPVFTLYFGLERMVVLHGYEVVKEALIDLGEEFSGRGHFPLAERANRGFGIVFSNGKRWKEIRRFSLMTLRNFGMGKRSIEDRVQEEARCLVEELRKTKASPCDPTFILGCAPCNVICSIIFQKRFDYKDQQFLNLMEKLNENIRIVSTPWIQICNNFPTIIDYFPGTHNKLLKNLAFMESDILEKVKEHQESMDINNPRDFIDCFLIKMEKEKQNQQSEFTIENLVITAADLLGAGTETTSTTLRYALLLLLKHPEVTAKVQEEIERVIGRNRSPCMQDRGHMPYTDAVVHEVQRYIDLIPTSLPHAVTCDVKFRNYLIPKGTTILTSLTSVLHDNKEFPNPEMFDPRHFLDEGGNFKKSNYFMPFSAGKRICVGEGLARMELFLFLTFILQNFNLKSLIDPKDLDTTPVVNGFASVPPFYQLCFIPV

Consider `O=c1c(-c2cc(F)cc(F)c2)nc2cnc(N3CCOCC3)nc2n1CCc1ccccc1`, for which the Potency in assay [1] was more than 11.4 µM; in assay [3], 2.51 µM (active); in assay [4], more than 9.22 µM; in assay [5], more than 46 µM. For the same compound, in assay [2], the activity change, negative = inhibition is 29.6%. In addition, the Potency result in [6], in assay [7], in [8], in [9], in assay [10] and in assay [11] was “inactive” each time. Further, the result in assay [12] was inactive.

For the compound `Cc1noc(C)c1-c1ccc2ncnc(NCc3cccs3)c2c1`, the Potency in assay [1] was more than 11.4 µM; in assay [3], 0.398 µM (active); in assay [4], more than 46 µM; in assay [5], more than 46 µM; in assay [14] it was 1.26 µM (active); in [8], 0.501 µM (active). Further, the figures for the Potency in assay [9] and in assay [10] were 0.447 µM (active) and 0.158 µM (active), respectively. Besides, the activity change, negative = inhibition in [2] was 20.1%. Further, the Potency entry in assay [6] and in assay [13] was “inactive” each time. In addition, in [12], the result was inactive.

`CN(C)c1ncc2nc(-c3ccc(Cl)cc3)c(=O)n(C)c2n1`: the Potency in assay [1] was more than 11.4 µM; in [3], 1.58 µM (active); in assay [4] it was more than 9.22 µM; in assay [5], more than 46 µM. In addition, in assay [2], the activity change, negative = inhibition was 24.8%. The Potency result in [6], in assay [7], in assay [8], in assay [9], in [10] and in assay [11] was “inactive” in each case. Further, in [12], the outcome was inactive.

Consider `O=c1c(-c2ccccc2)nc2cnc(N3CCOCC3)nc2n1C[C@H]1CCCO1`, for which the Potency was more than 11.4 µM in assay [1], 3.16 µM (active) in assay [3], more than 9.22 µM in assay [4] and more than 46 µM in assay [5]. Moreover, in [2], the activity change, negative = inhibition was 17%. The activity, negative = inhibition in [15] is 20.8%. Moreover, the Potency result in assay [6], in assay [7], in assay [13], in assay [8], in assay [9] and in [10] was “inactive” throughout. The Potency entry in assay [11] is “inactive”. The outcome in [12] was inactive.

`Cc1noc(C)c1-c1ccc2ncnc(N3CCOCC3)c2c1`: the Potency in assay [1] is more than 11.4 µM; in assay [3], 12.6 µM (active); in assay [4] it was more than 46 µM; in assay [5], more than 46 µM; in assay [8], 12.6 µM (active); in assay [9], 7.94 µM (active). In addition, in [10], the Potency is 8.91 µM (active). Moreover, in assay [2], the activity change, negative = inhibition was 11%. Besides, in [15], the activity, negative = inhibition was -8.22%. Also, the Potency entry in assay [6], in [7], in assay [13] and in assay [11] was “inactive” in each case. In assay [12], the result was inactive.

In the case of `COc1cccc(Cn2c(=O)c(-c3ccc(F)cc3)nc3cncnc32)c1`, the Potency is more than 11.4 µM in assay [1], more than 9.22 µM in assay [4] and more than 46 µM in assay [5]. The activity change, negative = inhibition in assay [2] was -16.6%; in assay [16], -9.33%. For the same compound, the activity, negative = inhibition in [15] is -13.6%. Also, the Potency result in [6], in assay [8], in [9], in assay [10] and in [11] was “inactive” throughout. In addition, in assay [12], the outcome was inactive.

`COc1cccc(Cn2c(=O)c(-c3cc(F)cc(F)c3)nc3cncnc32)c1`: the Potency in assay [1] is more than 11.4 µM; in [4], more than 9.22 µM; in assay [5], more than 46 µM. The activity change, negative = inhibition in assay [2] is 0.277%; in [16], 0.731%. The activity, negative = inhibition in assay [15] is -1.76%. Further, the Potency result in assay [8], in [9], in [10] and in [11] was “inactive” each time. The result in assay [12] was inactive.

The record behind these values is PubChem BioAssay (NCATS).
